Reference: PubChem BioAssay (Tox21)
Results filed as inconclusive are left out. Active and inactive are the calls of the source. Unless noted, calls follow the shape of the dose curve; as a rule, active = well fitted curve in the direction sought with a large enough effect in the repeat runs; inconclusive = weak or mixed curves; inactive = no such curve, though single readings can be large; an effect the other way counts as inactive or inconclusive.

Legend:
[1] = qHTS assay to identify small molecule agonists of the hypoxia (HIF-1) signaling pathway (AID 1224846; active = well fitted activation curve with a large enough effect in the signal ratio in the repeat runs, not every such curve was filed as active; the % refers to the signal ratio)
In short: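 Measured by blue/green FRET after loading CCF4-AM: beta-lactamase expressed from a hypoxia response element in ME-180 cells. Test agents were delivered in DMSO and left 17 hrs; cells had been plated 5 hrs earlier in low-serum (0.5% dialyzed FBS) medium.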

[2] = qHTS assay to identify small molecule agonists of H2AX - cell viability counter screen (AID 1224847; calls by dose curve; also: top concentration of the series differs between compounds; nearly all actives have a fitted effect of over 30% in size)
In short: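 Quantitative HTS viability measurement: CHO-K1 wild-type cells in serum (10% FBS) medium, short 3 hr drug exposure at 37C with 0.76% DMSO, CellTiter-Glo luminescent detection.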

[3] = qHTS RealTime-Glo MT Cell Viability Assay in HepG2 cells - 24 hour (AID 1224867); also: nearly all actives have a fitted effect of over 50% in size
In short: (§1)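 HepG2 cells were seeded at 600 cells/well together with NanoLuc luciferase and a cell-permeant prosubstrate, preincubated 5 h at 37 C/5% CO2, then pin-dosed with compounds in DMSO. Nonlytic luminescence from viable cells was read at each time point.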

[4] = qHTS RealTime-Glo MT Cell Viability Assay in HEK293 cells - 32 hour (AID 1224868); also: top concentration of the series differs between compounds; nearly all actives have a fitted effect of over 50% in size
In short: (§2)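 HEK293 cells were seeded at 600 cells/well together with NanoLuc luciferase and cell-permeant prosubstrate, preincubated 5 h at 37 C/5% CO2, then given compound in DMSO by pintool. Luminescence from viable-cell prosubstrate reduction was read repeatedly over 40 h.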

[5] = A CellTox Green Cytotoxicity Assay to monitor cytotoxicity in HEK293 cells - 0 hour (AID 1224869); also: nearly all actives have a fitted effect of over 50% in size
In short: (§3)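 Each value comes from one timepoint of a single continuous run in which HEK293 cells with CellTox Green were exposed to compound for up to 40 h at 37 C, dye fluorescence rising with cell death.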

[6] = qHTS RealTime-Glo MT Cell Viability Assay in HepG2 cells - 40 hour (AID 1224870); also: nearly all actives have a fitted effect of over 50% in size
In short: (§4)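 Real-time viability: cells seeded at 600 per well together with NanoLuc and cell-permeant prosubstrate, compounds added after 5 h incubation. Luminescence tracked at 0, 8, 16, 24, 32 and 40 h of exposure.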

[7] = A CellTox Green Cytotoxicity Assay to monitor cytotoxicity in HEK293 cells - 40 hour (AID 1224871); also: nearly all actives have a fitted effect of over 45% in size
In short: as §3

[8] = qHTS RealTime-Glo MT Cell Viability Assay in HEK293 cells - 16 hour (AID 1224872)
In short: as §2

[9] = qHTS RealTime-Glo MT Cell Viability Assay in HepG2 cells - 8 hour (AID 1224873); also: nearly all actives have a fitted effect of over 55% in size
In short: as §4

[10] = qHTS RealTime-Glo MT Cell Viability Assay in HEK293 cells - 40 hour (AID 1224874); conditions: RealTime-Glo luminescence; max response: active compounds read low; also: nearly all actives have a fitted effect of over 50% in size
In short: (§5)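 qHTS format; HEK293 cells with NanoLuc/prosubstrate reagent, 37 C/5% CO2 for 5 h pre-dosing; compounds 23 nL in DMSO; luminescence at each time point reflects viable cells.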

[11] = A CellTox Green Cytotoxicity Assay to monitor cytotoxicity in HEK293 cells - 24 hour (AID 1224875); also: series mostly up to about 77 µM; nearly all actives have a fitted effect of over 45% in size
In short: as §3

[12] = A CellTox Green Cytotoxicity Assay to monitor cytotoxicity in HepG2 cells - 16 hour (AID 1224876); also: nearly all actives have a fitted effect of over 45% in size
In short: (§6)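 Continuous culture of HepG2 cells with a membrane-impermeant DNA dye; rising fluorescence marks dead cells. Compound exposure lasted up to 40 h at 37 C, with reads every 8 h from 0 h.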

[13] = qHTS RealTime-Glo MT Cell Viability Assay in HepG2 cells - 32 hour (AID 1224877); also: nearly all actives have a fitted effect of over 55% in size
In short: as §1

[14] = A CellTox Green Cytotoxicity Assay to monitor cytotoxicity in HepG2 cells - 24 hour (AID 1224878); also: nearly all actives have a fitted effect of over 45% in size
In short: as §6

[15] = A CellTox Green Cytotoxicity Assay to monitor cytotoxicity in HepG2 cells - 40 hour (AID 1224879); also: nearly all actives have a fitted effect of over 40% in size
In short: as §6

[16] = qHTS RealTime-Glo MT Cell Viability Assay in HEK293 cells - 0 hour (AID 1224880)
In short: as §5

[17] = A CellTox Green Cytotoxicity Assay to monitor cytotoxicity in HepG2 cells - 0 hour (AID 1224882); also: nearly all actives have a fitted effect of over 35% in size
In short: as §6

[18] = A CellTox Green Cytotoxicity Assay to monitor cytotoxicity in HEK293 cells - 32 hour (AID 1224881); also: nearly all actives have a fitted effect of over 40% in size
In short: as §3
% is scaled to controls: 0 for no effect and ±100 for the full control effect.

Clc1nc2ccccc2s1
inactive: outcome [1] | Potency [2] | Potency [3] | Potency [4] | Potency [5] | Potency [6] | Potency [7] | Potency [8] | Potency [9] | max response [10] -10.6% | Potency [11] | Potency [12] | Potency [13] | Potency [14] | Potency [15] | Potency [16] | Potency [17]

CCCCCCS
inactive: outcome [1] | Potency [2] | Potency [3] | Potency [4] | Potency [5] | Potency [6] | Potency [7] | Potency [8] | Potency [9] | max response [10] 6.5% | Potency [11] | Potency [12] | Potency [14] | Potency [15] | Potency [16] | Potency [18] | Potency [17]

C=CC(C)C#N (stereo not given)
inactive: outcome [1] | Potency [2] | Potency [3] | Potency [4] | Potency [5] | Potency [6] | Potency [7] | Potency [8] | Potency [9] | Potency [11] | Potency [12] | Potency [13] | Potency [14] | Potency [15] | Potency [16] | Potency [17]

O=C(O)Cc1ccc(OCCNC[C@H](O)c2ccccc2)cc1
inactive: outcome [1] | Potency [2] | Potency [3] | Potency [4] | Potency [5] | Potency [6] | Potency [7] | Potency [8] | Potency [9] | max response [10] 6.67% | Potency [11] | Potency [12] | Potency [13] | Potency [14] | Potency [15] | Potency [16] | Potency [18] | Potency [17]

CCC(C)c1ccccc1 (stereo not given)
inactive: outcome [1] | Potency [2] | Potency [3] | Potency [4] | Potency [5] | Potency [6] | Potency [7] | Potency [8] | Potency [9] | max response [10] 6.63% | Potency [11] | Potency [12] | Potency [13] | Potency [14] | Potency [15] | Potency [16] | Potency [17]

CN(C)CCN1CCOCC1
inactive: outcome [1] | Potency [2] | Potency [3] | Potency [4] | Potency [5] | Potency [6] | Potency [7] | Potency [8] | Potency [9] | max response [10] 7.62% | Potency [11] | Potency [12] | Potency [13] | Potency [14] | Potency [15] | Potency [16] | Potency [17]

CCc1cccc(C)c1
inactive: outcome [1] | Potency [2] | Potency [3] | Potency [4] | Potency [5] | Potency [6] | Potency [7] | Potency [8] | max response [10] -0.877% | Potency [11] | Potency [12] | Potency [13] | Potency [14] | Potency [15] | Potency [16] | Potency [18] | Potency [17]

CCCCCCCC/C=C\CCCCCCCC(=O)OCCOC(=O)CCCCCCC/C=C\CCCCCCCC
inactive: outcome [1] | Potency [2] | Potency [3] | Potency [4] | Potency [5] | Potency [6] | Potency [7] | max response [10] -19.3% | Potency [11] | Potency [12] | Potency [13] | Potency [14] | Potency [15] | Potency [18] | Potency [17]

CCCC(C)CCC(C)=O (stereo not given)
inactive: outcome [1] | Potency [2] | Potency [3] | Potency [4] | Potency [5] | Potency [7] | Potency [8] | max response [10] 12.6% | Potency [11] | Potency [14] | Potency [15] | Potency [16] | Potency [18] | Potency [17]

COC(=O)CC#N
inactive: outcome [1] | Potency [2] | Potency [3] | Potency [4] | Potency [6] | Potency [7] | Potency [8] | Potency [9] | max response [10] 9.57% | Potency [11] | Potency [12] | Potency [13] | Potency [14] | Potency [15] | Potency [16] | Potency [18] | Potency [17]
